Source: PubChem
PP5 inh: PP5 (human) phosphatase inhibition. actives 0.18% (n = 320,000). P53041. purified PP5c, OMFP substrate fluorescence. AID 1987. inhibition, % at 6.7 µM;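 active = inhibition above the campaign's mean inhibition across all tested compounds plus 3 SD, cut at about 9.5% in these data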;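 note: 0% = DMSO only and 100% = 100 µM cantharidin control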
SKKanGAS inh: SKKanGAS growth inhibition | S. pyogenes SKKanGAS, kanamycin growth, BacTiter-Glo, 6 h | inhibition, % at 7.5 µM | actives 1.3% (n = 300,000) | AID 1662;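 active = mean replicate score, as percent of positive control median, at least 50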;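 note: strain carries kanamycin resistance gene driven by streptokinase promoter and grows in 40 µg/ml kanamycin; loss of luminescence reflects streptokinase promoter inhibition or plain growth inhibition; 0% = median of DMSO wells and 100% = positive control at its reference dose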
CSC inhib: cancer stem cell inhibition; cancer stem cell-like cells viability, luminescence; inhibition, % at 7.5 µM; actives 1.1% (n = 300,000); in the data active = inhibition above about 75%; tested in HMLE shEcad cells
PP1 counter: blocks human PP1-alpha phosphatase, a PP5 counter-screen. P62136. purified PP1alpha, OMFP fluorescence. inhibition, % at 6.7 µM. actives 0.9% (n = 320,000). AID 2235;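 active = inhibition above the mean inhibition of all tested compounds plus 3 SD, computed separately for each screening campaign, cut at about 15% in these data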
Target sequence (P62136 whole entry, looked up): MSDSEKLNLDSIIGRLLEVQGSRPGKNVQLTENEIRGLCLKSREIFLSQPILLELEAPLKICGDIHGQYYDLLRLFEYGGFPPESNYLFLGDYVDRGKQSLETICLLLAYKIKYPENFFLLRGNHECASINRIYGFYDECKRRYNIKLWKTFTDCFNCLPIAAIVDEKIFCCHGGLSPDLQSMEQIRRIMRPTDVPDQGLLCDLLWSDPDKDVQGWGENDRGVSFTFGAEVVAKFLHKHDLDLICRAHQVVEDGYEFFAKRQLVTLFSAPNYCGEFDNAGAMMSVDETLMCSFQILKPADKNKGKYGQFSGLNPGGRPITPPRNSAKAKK
Beta apoptosis: beta cell apoptosis inhibition; INS-1E cytokine-induced death, ATP luminescence, 48 h; percent of positive-control rescue, neutral wells zero; protection from apoptosis, % (test concentration not listed); actives 0.8% (n = 300,000);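 active = Every replicate reaches about 75%, or at least half do and their mean reaches it too, limit read from the data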;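 note: 0% = cytokine-treated negative control wells and 100% = positive control rescue; higher means more ATP so stronger rescue from cytokine killing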
* marks the source's active call; other numbers are inactive results. Sampled rows, rich in hits. Any-hit rate of the full collection: about 3.1%.

O=C(Nc1nnc(-c2ccc(Cl)s2)o1)C1CC1 was read as PP5 inh -3.1, SKKanGAS inh -9.0, CSC inhib -3.1, PP1 counter -1.5 and Beta apoptosis -9.9.
Screening Cc1nc(Nc2nc(CSc3nc4ccccc4[nH]3)cc(=O)[nH]2)nc2ccccc12 returned PP5 inh 1.1, SKKanGAS inh 11.6, CSC inhib 194.9*, PP1 counter 4.5 and Beta apoptosis 4.5.
For CC(Oc1ccccc1)C(=O)Nc1nnc(S(=O)(=O)Nc2ccccc2)s1 (stereo not given) the results were PP5 inh 0.9, SKKanGAS inh 3.6, CSC inhib -12.8, PP1 counter 1.9 and Beta apoptosis -3.6.
Cc1ccc(C(O)CSc2nnc(-c3ccc4ccccc4c3)n2C)cc1 (stereo not given) was read as PP5 inh -0.4, SKKanGAS inh -0.2, CSC inhib -6.0, PP1 counter -0.8 and Beta apoptosis 7.0.
`Nc1nc(NCCOCCO)nc(N2CCCCCC2)c1[N+](=O)[O-]` gave SKKanGAS inh 76.8*, CSC inhib -11.5 and Beta apoptosis -0.9.
Cc1ccc(S(=O)(=O)N(CC(=O)NCC2CCCO2)Cc2cccc(C)c2)cc1 (stereo not given) was read as PP5 inh -0.3, SKKanGAS inh 8.2, CSC inhib -10.3, PP1 counter -3.2 and Beta apoptosis -1.0.
O=C1/C(=N\S(=O)(=O)c2cccs2)C([n+]2ccccc2)=C([O-])c2ccccc21 was read as PP5 inh 3.0, SKKanGAS inh 10.2, CSC inhib 28.7, PP1 counter -2.0 and Beta apoptosis 97.1*.
`c1ccc(NNC2=NCCCCC2)cc1` gave PP5 inh 0.3, SKKanGAS inh -0.8, CSC inhib 84.0*, PP1 counter 1.4 and Beta apoptosis 1.6.
For Cc1sc2nc(COC(=O)c3cccc(OC(F)F)c3)[nH]c(=O)c2c1C the results were PP5 inh 1.2, SKKanGAS inh -3.5, CSC inhib 5.9, PP1 counter 3.2 and Beta apoptosis 0.6.
`CCc1ccc(C(=O)NNc2ccc(Cl)cc2)cc1` gave PP5 inh -1.7, SKKanGAS inh 5.5, CSC inhib 98.8*, PP1 counter -2.7 and Beta apoptosis 29.5.
Screening CC(=O)N(C)c1ccc(NC(=O)Nc2ccc(C)c(C)c2)cc1 returned PP5 inh 2.4, SKKanGAS inh -4.3, CSC inhib 1.1, PP1 counter 3.1 and Beta apoptosis 4.7.
Screening O=C(N/N=C/c1cccc([N+](=O)[O-])c1)c1ccccc1-n1cccc1 returned PP5 inh 0.0, SKKanGAS inh -3.6, CSC inhib 3.2, PP1 counter -2.1 and Beta apoptosis 1.5.
Screening COc1ccc(OC)c(CNS(=O)(=O)c2c(C)nc3scc(C)n3c2=O)c1 returned PP5 inh -2.3, SKKanGAS inh 4.7, CSC inhib -14.5, PP1 counter -3.2 and Beta apoptosis -3.5.
`O=C(Nc1nc(-c2ccccc2)cs1)Nc1ccc(F)cc1F` gave PP5 inh -0.2, SKKanGAS inh -5.2, CSC inhib 15.3, PP1 counter 6.7 and Beta apoptosis 13.3.
For COc1ccc2c(C)nc(Nc3nc(C)c(C)c(=O)[nH]3)nc2c1 the results were PP5 inh 1.2, SKKanGAS inh 30.8, CSC inhib 105.9*, PP1 counter -0.7 and Beta apoptosis 51.7.
For Cc1ccc(CSc2ncnc3c2cnn3Cc2ccccc2)cc1 the results were PP5 inh 2.3, SKKanGAS inh 64.8*, CSC inhib 11.6, PP1 counter -2.6 and Beta apoptosis -1.3.
CC1(c2nnc(Cc3ccccc3)o2)CC(c2ccc(Br)cc2)=NO1 (stereo not given) was read as PP5 inh 0.5, SKKanGAS inh -6.7, CSC inhib 18.0, PP1 counter 15.6* and Beta apoptosis 0.6.
`CCOc1ccccc1N(CC(=O)NC1CCCCC1)S(=O)(=O)c1ccc(C)cc1` gave PP5 inh -2.8, SKKanGAS inh -9.6, CSC inhib 14.8, PP1 counter 9.7 and Beta apoptosis 9.1.
`COc1cc2[nH]c(C(=O)NCc3ccccc3)cc2c(OC)c1OC` gave PP5 inh -1.7, SKKanGAS inh -3.9, CSC inhib -6.8, PP1 counter 10.1 and Beta apoptosis 1.8.
Cc1cccc(Oc2nc(-c3ccncc3)nc3ccccc23)c1 was read as PP5 inh -0.1, SKKanGAS inh inconclusive, CSC inhib 50.7 and PP1 counter 4.0.
For Cn1c(SCc2ccccc2Cl)nc2ccccc21 the results were PP5 inh -0.1, SKKanGAS inh 17.5, CSC inhib 3.1, PP1 counter -4.5 and Beta apoptosis -1.5.
Screening O=C1C2CC=CCC2C(=O)N1c1ccc(NCCc2ccccc2F)c([N+](=O)[O-])c1 (stereo not given) returned PP5 inh -0.8, SKKanGAS inh -25.9, CSC inhib -10.1, PP1 counter -1.5 and Beta apoptosis -0.1.
`Clc1ccc2c(N/N=C/c3ccc(Br)cc3)ccnc2c1` gave PP5 inh 4.7, SKKanGAS inh 112.6*, CSC inhib 97.8*, PP1 counter 10.8 and Beta apoptosis 53.6.
For O=C(C[C@@H]1C/C=C/CC[C@H](Cc2ccc(F)cc2)C(=O)OC[C@@H](Cc2ccccc2)NC1=O)N[C@H](CO)Cc1ccccc1 the results were CSC inhib 105.0* and Beta apoptosis 123.7*.
Screening CC(C)C(=O)NC(NC(=S)Nc1cccc2cccnc12)C(Cl)(Cl)Cl (stereo not given) returned PP5 inh -0.5, SKKanGAS inh 1.6, PP1 counter -0.3 and Beta apoptosis -4.7.
`CN(C(=O)COc1ccccc1C(=O)NCCOc1ccccc1)c1ccccc1` gave PP5 inh 2.8, SKKanGAS inh -1.5, CSC inhib 48.7, PP1 counter 1.5 and Beta apoptosis 37.3.
Screening CCCCOCCCNc1ncnc2c1[nH]c1ccccc12 returned PP5 inh 2.8, SKKanGAS inh 0.8, CSC inhib 25.6, PP1 counter 2.0 and Beta apoptosis 113.5*.
`CCN(C(=O)CN1C(=O)/C(=C/c2ccccc2)SC1=S)C1CCS(=O)(=O)C1` (stereo not given) gave PP5 inh 0.6, SKKanGAS inh -2.4, CSC inhib 0.2, PP1 counter -1.0 and Beta apoptosis -11.1.
Screening O=C(N/N=C/c1ccccn1)c1cccc(S(=O)(=O)N2CCCC2)c1 returned PP5 inh -0.6, SKKanGAS inh 1.6, CSC inhib -7.1, PP1 counter 3.6 and Beta apoptosis -4.0.
Screening CC1(C)CC[C@]2(C(=O)O)CC[C@]3(C)C(=CCC4[C@@]5(C)CC[C@H](O)C(C)(C)C5CC[C@]43C)C2C1 (stereo not given in full) returned PP5 inh 4.7, SKKanGAS inh 105.4*, CSC inhib 8.2, PP1 counter 0.0 and Beta apoptosis 1.6.
For C=CCc1cccc(/C=N/NC(=O)c2ccccc2OC)c1O the results were PP5 inh 4.5, SKKanGAS inh 32.1, CSC inhib -1.8, PP1 counter -1.3 and Beta apoptosis 93.9*.
